Here are results for seven molecules from PubChem BioAssay (NCATS).

Experiment [1] in a line: qHTS profiling for inhibitors of Plasmodium falciparum (3D7) proliferation (AID 743322; call rule not given here;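 further: infected erythrocytes exposed to compound for 72 h before lysis; 100% = DMSO vehicle wells and 0% = 0.29 µM artemisinin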). Particulars: P. falciparum 3D7 proliferation; at 28.7 µM (top of the series) unless noted. The procedure, abridged:
(§1)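 Erythrocytes infected with P. falciparum (0.3% parasitemia, 2.5% hematocrit) incubated with compounds 72 h at 37 C, 5% CO2. Lysis with saponin/Triton buffer containing SYBR Green I, overnight at room temperature in the dark; DNA fluorescence (485/535 nm) normalised to 0.29 uM artemisinin and DMSO.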

Experiment [2] in a line: qHTS profiling for inhibitors of Plasmodium falciparum (HB3) proliferation (AID 743324).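 Further: 100% = DMSO vehicle wells and 0% = artemisinin-treated control wells.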 The conditions noted are these: Plasmodium falciparum HB3 blood-stage proliferation; at 28.7 µM (top of the series) unless noted. The gist of the method:
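P. falciparum HB3 grown in erythrocytes (0.3% parasitemia, 2.5% hematocrit final) with compound for 72 h at 37 C, 5% CO2. Parasite DNA detected by SYBR Green after saponin/triton lysis overnight; normalized to 0.29 uM artemisinin and DMSO.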
In general terms: qHTS replaces the single test concentration by a dilution series.

Experiment [3] in a line: qHTS profiling of the MIPE4 collection as inhibitors of Plasmodium falciparum (3D7) proliferation (AID 743344; call rule not given here;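 further: scaled between DMSO vehicle wells and 0.29 µM artemisinin as full inhibition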). The conditions noted are these: P. falciparum 3D7 in erythrocytes, SYBR Green DNA fluorescence, 72 h; at 28.5 µM (top of the series) unless noted. The procedure, abridged:
as §1

Experiment [4] in a line: qHTS profiling of the MIPE4 collection as inhibitors of Plasmodium falciparum (DD2) proliferation (AID 743345; call rule not given here). Particulars: P. falciparum Dd2 in erythrocytes, SYBR Green DNA, 72 h; at 28.5 µM (top of the series) unless noted. The procedure, abridged:
as §1

Experiment [5] in a line: qHTS profiling of the MIPE4 collection as inhibitors of Plasmodium falciparum (DD2) proliferation (Rep 2) (AID 743346; call rule not given here). The conditions noted are these: P. falciparum Dd2 in erythrocytes, SYBR Green DNA, 72 h; at 28.5 µM (top of the series) unless noted. The procedure, abridged:
as §1

Experiment [6] is described as follows: qHTS profiling of the MIPE4 collection as inhibitors of Plasmodium falciparum (HB3) proliferation (AID 743347; call rule not given here;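 further: plate controls were DMSO vehicle wells for no effect and artemisinin wells for full effect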). The conditions noted are these: P. falciparum HB3 in erythrocytes, SYBR Green DNA, 72 h; at 28.5 µM (top of the series) unless noted. The procedure, abridged:
as §1

Experiment [7] can be described thus: High-throughput drug toxicity screening in the BPDCN cell line Gen2.2 (AID 1224824; call rule not given here;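 further: cells exposed to compounds for 48 h before reading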). Particulars: Gen2.2 BPDCN cells; at 45.8 µM (top of the series) unless noted. The procedure, abridged: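 Gen2.2, 500 cells/well, phenol red-free RPMI/10% FBS/Pen-Strep; 48 h cpd, 37 °C/5% CO2; CTG lum, 15 min RT. Norm: DMSO = 100%, bortezomib 9.2 uM final = 0%.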
Experiment [8] can be described thus: High-throughput drug toxicity screening in the BPDCN cell line Cal-1 (AID 1224825; call rule not given here). Particulars: Cal-1 BPDCN cell viability, qHTS; at 45.8 µM (top of the series) unless noted. The gist of the method: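 500 Cal-1 cells/well, RPMI + glutamine + 10% FBS (phenol red-free); cpd added by pin tool; 48 h, 37C, 5% CO2; CTG 15 min RT, lumi read. Normalised: DMSO 100%, bortezomib 9.2 uM 0%.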

Experiment [9] in a line: qHTS assay for measurement of the activity of small molecule inhibitors on Zika virus induced Caspase-3 activity in human iPSC derived neural progenitor cells (hNPCs) (AID 1224857). Further: nearly all actives have a fitted effect of over 65% in size. Further: potency means the concentration at half of the fitted maximal effect. The gist of the method: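 Quantitative HTS format: human iPSC neural progenitors, 1 h compound pretreatment, ZIKV 2 FFU/cell for 6 h at 37 C. Percent inhibition derived from luminescent caspase-3/7 signal between uninfected and infected controls.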

Experiment [10] can be described thus: qHTS assay for measurement of the activity of small molecule inhibitors on Zika virus induced Caspase-3 activity in human astrocytoma cells (AID 1224859). Further: potency means the concentration at half of the fitted maximal effect. The procedure, abridged:
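Readout is luminescence from Caspase-Glo 3/7 added after a 6 h ZIKV infection (2 FFU/cell) of compound-pretreated (1 h) SNB-19 cells; data expressed as % inhibition versus uninfected and infected wells.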

Experiment [11] is described as follows: qHTS Screen of the MIPE 4.0 Collection Against Ewings Sarcoma (RDES) (AID 1259252). Further: nearly all actives have a fitted effect of over 35% in size. Further: potency means the concentration at half of the fitted maximal effect. The gist of the method:
(§2)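 After a 4 h attachment period in RPMI/5% FBS, cells were pin-dosed with test compounds; DMSO served as negative and 9.2 uM bortezomib (final) as positive control. Luminescent CellTiter-Glo signal at 48 h defined viability.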

A short description of experiment [12]: qHTS Screen of the MIPE 4.0 Collection Against Ewings Sarcoma (EW8) (AID 1259255). Further: nearly all actives have a fitted effect of over 35% in size. Further: potency means the concentration at half of the fitted maximal effect.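 On viability: 100% = DMSO-treated cells and 0% = medium-only wells without cells.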 The procedure, abridged:
as §2

Experiment [13] can be described thus: qHTS Screen of the MIPE 4.0 Collection Against Ewings Sarcoma (TC32) (AID 1259256). Further: nearly all actives have a fitted effect of over 45% in size. Further: potency means the concentration at half of the fitted maximal effect. The gist of the method:
as §2

Experiment [14] in a line: qHTS profiling for inhibitors of Plasmodium falciparum (DD2) proliferation (AID 743323; call rule not given here). Particulars: lower = more inhibition; at 28.7 µM (top of the series) unless noted. The procedure, abridged:
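1536-well qHTS; infected RBCs 0.3% parasitemia/2.5% Hct final; cpd 72 h 37 C 5% CO2; lysis buffer + SYBR Green I, o/n RT dark; FI 485/535; norm. to 0.29 uM artemisinin and DMSO, plate-stack corrected.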

Experiment [15] is described as follows: qHTS Screen of the MIPE 4.0 Collection Against Ewings Sarcoma (TC71) (AID 1259253). Further: nearly all actives have a fitted effect of over 40% in size. Further: potency means the concentration at half of the fitted maximal effect. The procedure, abridged:
as §2

A short description of experiment [16]: qHTS assay to identify small molecule inhibitors of chordoma cells - UCH-1 (AID 1259355). Further: on the % scale 0 is the no-effect control and ±100 the full control effect; nearly all actives have a fitted effect of over 55% in size. The procedure, abridged:
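Seed 800 cells per well; incubate overnight at 37 C, 5% CO2. Add test compounds (15 concentrations), then the auranofin–topoisomerase-agent combination. Incubate 48hr, add CellTiter-Glo, wait 30min, read luminescence.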

Experiment [17] is described as follows: Identifying Small Molecule Inhibitors of Pancreatic Cancer Stem Cells (A2780, Spheroid) (AID 1259357).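 Further: spheroids pre-formed over 14 days in stem cell medium on hydrogel; compound exposure lasted 48 h before the ATP luminescence read; 100% = DMSO treated cells and 0% = wells without cells.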 Particulars: Potency: A2780 spheroid viability. The procedure, abridged:
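Pre-formed 14-day tumor spheroids or adherent cells dosed and incubated 48 h, 37C, 5% CO2. Viability assessed by CellTiter-Glo.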

“And” between values parts separate entries of the source, which are not always exact repeats. Identical values can stand only once. Inconclusive results are not listed. Some structures have more than one record in an assay (separate samples or runs), and their calls can disagree. The source made the active and inactive calls. Unless noted, the call rests on the fitted dose curve; in most records, active means well fitted curve in the direction sought with a large enough effect; inconclusive means small, poorly fitted or top-dose-only effect, or another doubt; inactive means no such curve, though single readings can be large; an effect the other way counts as inactive or inconclusive.

Take `COc1ccccc1-c1cccc(-c2c(O)c3cc(C#N)c(Cl)cc3[nH]c2=O)c1`: in experiment [1], the remaining parasite growth % (stronger effect = lower value) worked out at 97.4%. Further, the remaining proliferation (% of control), lower = more inhibition in experiment [2] stood at 74.9%. In experiment [3], this molecule had a parasite growth, % of DMSO control of 37.5% [at 57.5 µM]. Also, the parasite growth remaining, % of DMSO control (lower = more inhibition) in experiment [4] stood at 84.4% [at 57.5 µM]. For the same molecule, the parasite growth, % of control (lower = inhibition) in experiment [5] was 32.5% [at 57.5 µM]. The same molecule came in with a growth, % of control in experiment [6] of 14.1% [at 57.5 µM]. The cell viability, % of control (lower = more cytotoxic) in experiment [7] was 52.6% [at 92.2 µM]. The same molecule returned a viability (% of control) in experiment [8] of 99.8% [at 92.2 µM]. Also, the Potency entry in [9], in experiment [10], in [11] and in experiment [13] was “inactive” each time. In addition, the Potency in experiment [12] is 30.3 µM (active).

As to `COc1ccccc1[C@H](c1cccc2ccccc12)[C@@](C)(C#N)C(=O)N1CCC(c2cccc(C(F)(F)F)c2)CC1`, in [1], the remaining parasite growth % (stronger effect = lower value) turned out to be 1.65%. In addition, the activity, percent of control in experiment [14] stood at 1.44%. In experiment [2], this molecule returned a remaining proliferation (% of control), lower = more inhibition of 0.956%. This molecule also registered a parasite growth, % of DMSO control in experiment [3] of 5.47%. In experiment [4], the parasite growth remaining, % of DMSO control (lower = more inhibition) was 8.96%. Also, the parasite growth, % of control (lower = inhibition) in experiment [5] came to 9.97%. The molecule also had a growth, % of control in experiment [6] of 6.38%. In addition, in experiment [7], the cell viability, % of control (lower = more cytotoxic) was 2.69%. In addition, in experiment [8], the viability (% of control) was 10.6%. Further, the Potency result in [9] and in experiment [10] was “inactive” in each case. For the same molecule, the Potency in [11] is 13.2 µM (active); in [15] it was 10.5 µM (active); in experiment [12], 6.62 µM (active); in [13] it was 13.2 µM (active).

For the molecule `Cc1oncc1C(=O)Nc1ccc(C(F)(F)F)cc1`, in experiment [1], the remaining parasite growth % (stronger effect = lower value) is 104% and 91.9%. Besides, in [14], the activity, percent of control is 94.9% and 88.9%. Further, the remaining proliferation (% of control), lower = more inhibition in experiment [2] is 95% and 87.2%. Moreover, the parasite growth, % of DMSO control in [3] was found to be 13.7%. Also, the parasite growth remaining, % of DMSO control (lower = more inhibition) in [4] was 102%. The parasite growth, % of control (lower = inhibition) in experiment [5] turned out to be 61.2%. The same molecule returned a growth, % of control in experiment [6] of 10.6%. In experiment [7], the cell viability, % of control (lower = more cytotoxic) was found to be 32.8%. Besides, the viability (% of control) in experiment [8] came out at 63.8%. Further, the Potency result was “inactive and 2.64 µM (active)” in experiment [9]; “inactive and 2.64 µM (active)” in experiment [10]; 8.33 µM (active) in experiment [11]; 18.7 µM (active) in [15]; 20.9 µM (active) in experiment [12]. Moreover, the Potency result in [16] and in experiment [17] was “inactive” throughout.

Take `Cc1ccccc1C(OCCN(C)C)c1ccccc1` (centres undefined): the parasite growth, % of DMSO control in experiment [3] is 64.6%. For the same molecule, in experiment [4], the parasite growth remaining, % of DMSO control (lower = more inhibition) is 60.2%. Also, the parasite growth, % of control (lower = inhibition) in [5] is 40.2%. Further, the growth, % of control in [6] amounted to 87.3%. Further, in experiment [7], the cell viability, % of control (lower = more cytotoxic) was determined as 149%. Further, the viability (% of control) in [8] came to 93%. Further, the Potency result in experiment [9], in experiment [10], in [11], in [15], in experiment [12] and in [13] was “inactive” throughout. The Potency entry in experiment [16] is “inactive”.

In the case of `Cc1cc([C@@H](C)Nc2ccccc2C(=O)O)c2nc(N3CCOCC3)cc(=O)n2c1`, in experiment [1], the remaining parasite growth % (stronger effect = lower value) is 50.6%. In [14], this molecule returned an activity, percent of control of 29.8%. The same molecule came in with a remaining proliferation (% of control), lower = more inhibition in experiment [2] of 31.4%. Further, the parasite growth, % of DMSO control in experiment [3] turned out to be 5.01% [at 57.5 µM]. In addition, the parasite growth remaining, % of DMSO control (lower = more inhibition) in experiment [4] amounted to 16.9% [at 57.5 µM]. Further, the parasite growth, % of control (lower = inhibition) in experiment [5] is 7.39% [at 57.5 µM]. In experiment [6], this molecule registered a growth, % of control of 3.82% [at 57.5 µM]. Besides, the cell viability, % of control (lower = more cytotoxic) in [7] was found to be 13.7% [at 92.2 µM]. The same molecule registered a viability (% of control) in [8] of 27.7% [at 92.2 µM]. Besides, the Potency entry in [9] and in experiment [10] was “inactive” each time. The Potency is 3.03 µM (active) in experiment [11], 34 µM (active) in experiment [15], 42.9 µM (active) in experiment [12] and 34 µM (active) in experiment [13].

Consider `CC(C)C[C@H](NC(=O)[C@@H](O)[C@H](N)Cc1ccccc1)C(=O)O`, for which the remaining parasite growth % (stronger effect = lower value) in [1] is 2.82%. Also, the activity, percent of control in [14] amounted to 6.99%. In experiment [2], this molecule had a remaining proliferation (% of control), lower = more inhibition of 5.96%. This molecule had a parasite growth, % of DMSO control in experiment [3] of 7.87%. In experiment [4], the parasite growth remaining, % of DMSO control (lower = more inhibition) was 10.1%. Further, the parasite growth, % of control (lower = inhibition) in experiment [5] came to 16%. Also, the growth, % of control in experiment [6] worked out at 6.17%. The cell viability, % of control (lower = more cytotoxic) in [7] came out at 103%. The molecule further had a viability (% of control) in experiment [8] of 38.3%. Further, the Potency entry in experiment [9] and in [10] was “inactive” in each case. Moreover, the Potency in experiment [11] is 23.5 µM (active); in experiment [15], 26.4 µM (active); in [13] it was 23.5 µM (active).

For `NS(=O)(=O)c1cc2c(cc1Cl)NC=NS2(=O)=O`, the parasite growth, % of DMSO control in experiment [3] came out at 88.5%. Moreover, the parasite growth remaining, % of DMSO control (lower = more inhibition) in experiment [4] was 91.5%. Moreover, in [5], the parasite growth, % of control (lower = inhibition) amounted to 125%. The same molecule registered a growth, % of control in experiment [6] of 105%. In addition, in experiment [7], the cell viability, % of control (lower = more cytotoxic) stood at 71.6%. For the same molecule, in experiment [8], the viability (% of control) is 26.7%. Further, the Potency entry in [9], in experiment [10], in [11], in experiment [15], in experiment [12] and in [13] was “inactive” in each case. Further, the Potency entry in experiment [16] is “inactive”.
